Read-out in assay [1]: Cyclin Dependent Kinase Inhibitor 1A (CDKN1A), CDKN1A (gene 1026)
In words: LTEA_HepaRG_CDKN1A: Life Technologies and Expression Analysis (LTEA) Assay for Cyclin Dependent Kinase Inhibitor 1A (CDKN1A) using HepaRG (AID 2283450). The settings on record: mRNA level, 48 h; actives raise or lower the signal. Summed up:
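Cryopreserved HepaRG cells were plated and cultured 48 h, then switched to serum-free induction medium. Chemicals (eight half-log concentrations, top 100 uM, 0.5% DMSO) were applied for 48 h. Lysates underwent qRT-PCR for CDKN1A with housekeeping normalization.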

Read-out in assay [2]: Cyclin D1 (CCND1), CCND1 (gene 595)
The experiment in a line: LTEA_HepaRG_CCND1: Life Technologies and Expression Analysis (LTEA) Assay for Cyclin D1 (CCND1) using HepaRG (AID 2283451). The settings on record: mRNA level, 48 h; actives raise or lower the signal. Summed up: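 Human liver HepaRG line; 48 h dosing, 8 conc. ≤100 uM, 0.5% DMSO; TaqMan qRT-PCR mRNA, 3 housekeeping genes; bidirectional curve fit vs DMSO.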

Read-out in assay [3]: catalase (CAT), CAT (gene 847)
In words: LTEA_HepaRG_CAT: Life Technologies and Expression Analysis (LTEA) Assay for catalase (CAT) using HepaRG (AID 2283452).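 As to AC50: TaqMan qRT-PCR signal normalized to ACTB GAPDH and POLR2A housekeeping genes.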 Conditions: mRNA level, 48 h; actives raise or lower the signal. Summed up: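 Differentiated HepaRG cells in serum-free induction medium were dosed 48 h in duplicate, eight half-log concentrations from 100 uM in 0.5% DMSO. Transcript measured by TaqMan qRT-PCR, normalised to ACTB/GAPDH/POLR2A, fitted bidirectionally against DMSO.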

Read-out in assay [4]: Cytochrome P450 (CYP1A1), CYP1A1 (gene 1543)
In words: LTEA_HepaRG_CYP1A1: Life Technologies and Expression Analysis (LTEA) Assay for Cytochrome P450 (CYP1A1) using HepaRG (AID 2283454). Conditions: mRNA level, 48 h; actives raise or lower the signal. Summed up: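 Induction of CYP1A1 mRNA in a human hepatic cell line was measured 48 h after dosing, with 1 mM phenobarbital as induction positive control and 0.5% DMSO vehicle as baseline for bidirectional curve fitting.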

Read-out in assay [5]: CFLAR gene, CFLAR (gene 8837)
In words: LTEA_HepaRG_CFLAR: Life Technologies and Expression Analysis (LTEA) Assay for CFLAR gene using HepaRG (AID 2283455). The settings on record: mRNA level, 48 h; actives raise or lower the signal. Summed up:
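HepaRG cells were plated for 48 h, switched to serum-free induction medium, then exposed in duplicate for 48 h to 8 concentrations (top 100 uM, half-log steps, 0.5% DMSO). CFLAR mRNA was measured by qRT-PCR, normalized to ACTB, GAPDH and POLR2A.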

Read-out in assay [6]: Forkhead box O1 (FOXO1), FOXO1 (gene 2308)
In words: LTEA_HepaRG_FOXO1: Life Technologies and Expression Analysis (LTEA) Assay for Forkhead box O1 (FOXO1) using HepaRG (AID 2283456). Conditions: mRNA level, 48 h; actives raise or lower the signal. Summed up: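 Differentiated human HepaRG cells in serum-free induction medium were exposed in duplicate for 48 h to eight half-log concentrations (top 100 uM, 0.5% DMSO). FOXO1 mRNA was measured by TaqMan qRT-PCR, normalised to ACTB, GAPDH and POLR2A, and fitted bidirectionally against DMSO.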

Read-out in assay [7]: growth arrest and DNA damage 45 (GADD45A), GADD45A (gene 1647)
In words: LTEA_HepaRG_GADD45A: Life Technologies and Expression Analysis (LTEA) Assay for growth arrest and DNA damage 45 (GADD45A) using HepaRG (AID 2283458). Conditions: mRNA level, 48 h; actives raise or lower the signal. Summed up:
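Human HepaRG liver cells are treated in duplicate for 48 h with chemicals in 0.5% DMSO, highest concentration 100 uM. Expression is read by qRT-PCR and analyzed in both directions against vehicle.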

Read-out in assay [8]: Forkhead box O3 (FOXO3), FOXO3 (gene 2309)
In words: LTEA_HepaRG_FOXO3: Life Technologies and Expression Analysis (LTEA) Assay for Forkhead box O3 (FOXO3) using HepaRG (AID 2283459). Conditions: mRNA level, 48 h; actives raise or lower the signal. Summed up:
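Differentiated human HepaRG cells in serum-free induction medium were exposed in duplicate for 48 h to eight half-log concentrations up to 100 uM in 0.5% DMSO. FOXO3 mRNA was quantified by qRT-PCR, normalized to ACTB, GAPDH and POLR2A, with bidirectional fitting versus DMSO.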

Read-out in assay [9]: flavin-containing dimethylaniline monooxygenases 3 (FMO3), FMO3 (gene 2328)
The experiment in a line: LTEA_HepaRG_FMO3: Life Technologies and Expression Analysis (LTEA) Assay for flavin-containing dimethylaniline monooxygenases 3 (FMO3) using HepaRG (AID 2283453).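 As to AC50: FMO3 transcript by TaqMan qRT-PCR normalized to ACTB GAPDH and POLR2A.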 Conditions: mRNA level, 48 h; actives raise or lower the signal. Summed up:
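HepaRG, 48 h exposure, 8-pt half-log series from 100 uM, 0.5% DMSO vehicle, duplicates; FMO3 transcript by Fluidigm TaqMan qRT-PCR, housekeeping-normalized; gain/loss fit vs DMSO.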

The nature of assay [10]: CEETOX_H295R_TESTO: CeeTox H295R High-throughput Steroidogenesis Assay for Testosterone (TESTO) (AID 2283457). The settings on record: actives raise or lower the signal. Summed up:
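Testosterone synthesis is assessed in human adrenocortical H295R cells after 48 h of chemical exposure, using HPLC-MS/MS of extracted medium. Activity is fitted in both directions against DMSO control.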

Values joined by “and” are separate entries in the source; they are usually repeats but may differ in a detail not shown here. Equal values may be shown once. Some compounds were tested as several samples or in several runs, with calls that do not always agree. Active and inactive are the calls of the source. The calls were made as follows: active = hit-call score of the fitted dose curve at least 0.9, where 1 is the maximum; inactive = score below 0.9.

The results in this text go back to PubChem BioAssay (EPA / NIEHS).

On to `O=S(=O)(O)C(F)(F)C(F)(F)C(F)(F)C(F)(F)C(F)(F)C(F)(F)C(F)(F)C(F)(F)F`, for which the outcome in assay [1], in assay [2], in assay [3], in assay [4], in assay [5] and in assay [6] was inactive. Also, the compound was called inactive in assay [7] and in [8]. Besides, the AC50 (in general, the concentration giving half of the maximal activity seen) was 18.5 µM (active) and 22.3 µM (active) and 12.3 µM (active) in assay [2]; 84 µM (active) in assay [3]; 22.6 µM (active) in assay [4]; 13.2 µM (active) in assay [5]; 13.3 µM (active) in assay [6].

On to `CCC(C)Nc1c([N+](=O)[O-])cc(C(C)(C)C)cc1[N+](=O)[O-]` (stereo not drawn), for which the compound was called inactive in [1], in assay [2], in assay [3], in [9], in assay [5] and in [6]. Also, the compound was classed as inactive in [7] and in [8]. For the same compound, the AC50 in [4] was 12.9 µM (active).

For `O=C(O)CCCOc1ccc(Cl)cc1Cl`, the compound was classed as inactive in assay [1], in assay [2], in assay [3], in assay [9], in assay [5] and in [6]. The compound was classed as inactive in [7] and in assay [8]. For the same compound, the AC50 in assay [4] is 50.8 µM (active).

As to `CNC(=O)Oc1cccc(N=CN(C)C)c1`, the call in assay [1], in assay [2], in [3], in assay [9], in [5] and in [6] was inactive. Besides, the compound was classed as inactive in assay [7] and in assay [8]. In [4], the AC50 was 50.2 µM (active).

On to `O=[N+]([O-])/N=C1\NCCN1Cc1ccc(Cl)nc1`, for which the AC50 in assay [1] was 12.2 µM (active); in assay [3], 39.8 µM (active); in assay [9] it was 34.6 µM (active); in [4], 9.92 µM (active); in [5], 26.3 µM (active); in assay [7] it was 23.6 µM (active). For the same compound, in assay [8], the AC50 was 26.9 µM (active). For the same compound, the result in assay [2], in assay [6] and in [10] was inactive.

With `CNC(=O)CSP(=S)(OC)OC`, the compound was called inactive in assay [1], in assay [2], in assay [3], in assay [9], in assay [5] and in [6]. Moreover, the outcome in assay [7] and in assay [8] was inactive. For the same compound, the AC50 in assay [4] is 24.8 µM (active).

Regarding `CC1(c2ccc(Oc3ccccc3)cc2)OC(=O)N(Nc2ccccc2)C1=O` (stereo not drawn), the AC50 in assay [1] was 9.7 µM (active); in [3], 12.7 µM (active); in assay [9], 24.4 µM (active); in assay [4] it was 14.1 µM (active); in [6], 50.2 µM (active); in assay [7], 13 µM (active). Moreover, the AC50 in [8] was 4.78 µM (active). For the same compound, the call in assay [2] and in assay [5] was inactive.

`C[C@H]1[C@H](c2ccc(Cl)cc2)SC(=O)N1C(=O)NC1CCCCC1`: the AC50 in assay [1] was 71.6 µM (active); in [3], 66.2 µM (active); in [9], 75 µM (active); in assay [4], 14.9 µM (active); in [6], 83.2 µM (active); in assay [7] it was 75.8 µM (active). Also, the call in assay [2], in assay [5], in assay [10] and in assay [8] was inactive.

On to `CCC(C)(C)C(=O)OC1=C(c2ccc(Cl)cc2Cl)C(=O)OC12CCCCC2`, for which the result in assay [1], in [2], in [3], in assay [5], in assay [6] and in assay [10] was inactive. The call in assay [7] and in assay [8] was inactive. Besides, the AC50 in [9] was 66.4 µM (active); in [4] it was 50 µM (active).

As for `C#CCN1C(=O)COc2cc(F)c(N3C(=O)C4=C(CCCC4)C3=O)cc21`, the compound was classed as inactive in [1], in [2], in assay [3], in [9], in [5] and in [6]. Further, the compound was called inactive in [10], in assay [7] and in [8]. Besides, the AC50 in [4] was 65.6 µM (active).
